Compound activity from PubChem BioAssay.
The list is not random: actives were taken first. Their share in the collection is about 3.3%.
PRMT1 inh: blocks human protein arginine methyltransferase 1. Q99873. recombinant PRMT1, activity-based probe fluorescence polarization. inhibition, % at 2.79 µM. 1.3% of 370,000 active;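 active = inhibition above about 21% made by adding two undisclosed values, limit read from the data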
PfM18AAP inh-1: blocks P. falciparum M18 aspartyl aminopeptidase. recombinant PfM18AAP, H-Glu-NHMec fluorogenic cleavage. 1.2% of 290,000 active. inhibition, % at 7.35 µM;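 active = inhibition above the campaign mean inhibition over all tested compounds plus 3 SD, cut at about 28% in these data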
PfG6PD inh: PfG6PD (Plasmodium falciparum) enzyme inhibition. PfGluPho enzyme, NADPH resazurin-diaphorase fluorescence. AID 504690. 0.78% of 350,000 active. inhibition, % at 20 µM;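 active = inhibition reaching at least a set limit at 20 µM in the primary screen, cut at about 59% in these data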
MBD2 DNA inh: inhibitors of human MBD2 binding to methylated oligonucleotide | 0.31% of 370,000 active | TR-FRET | inhibition, % at 4.4 µM | AID 686964; in the data active = inhibition above about 13%
Target sequence (Q9UBB5 whole entry, looked up): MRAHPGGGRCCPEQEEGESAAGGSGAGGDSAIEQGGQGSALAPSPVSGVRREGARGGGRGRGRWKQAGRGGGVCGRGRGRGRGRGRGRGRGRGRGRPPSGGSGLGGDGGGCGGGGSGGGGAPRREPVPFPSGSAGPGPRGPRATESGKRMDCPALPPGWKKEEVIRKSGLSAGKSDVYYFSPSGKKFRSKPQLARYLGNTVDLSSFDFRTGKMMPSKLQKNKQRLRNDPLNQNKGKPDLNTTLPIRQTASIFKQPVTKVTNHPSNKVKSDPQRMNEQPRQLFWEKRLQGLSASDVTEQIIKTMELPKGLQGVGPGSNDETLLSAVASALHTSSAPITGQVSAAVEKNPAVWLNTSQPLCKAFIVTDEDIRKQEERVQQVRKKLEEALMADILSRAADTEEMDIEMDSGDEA
UHRF1 binding: human UHRF1 methylated DNA binding inhibitors; Q96T88; UHRF1 binding to methylated oligo, TR-FRET; inhibition, % at 4.4 µM; 0.75% of 370,000 active; AID 687016; in the data active = inhibition above about 21%;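 note: UHRF1 SRA domain binding a hemimethylated CpG hairpin DNA probe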
PfM18AAP inh-2: PfM18AAP inhibition, confirmation | inhibition, % at 7.35 µM | 28% of 2,400 active | recombinant PfM18AAP, H-Glu-NHMec fluorogenic cleavage | AID 2170 | shares compounds with PfM18AAP inh-1;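 active = mean inhibition over replicate wells above the hit cutoff set for the earlier primary screen, cut at about 29% in these data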
CTSL1 counter: counter-screen for PFM18AAP inhibitors: confirmation of human cathepsin L inhibitors; purified cathepsin L1, Z-Leu-Arg-MCA fluorescence; shares compounds with PfM18AAP inh-1; inhibition, % at 5.96 µM; 2,400 tested, under 10 active;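 active = average inhibition across replicates above the hit cutoff set in the earlier primary screen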
Target sequence (P07711 whole entry, looked up): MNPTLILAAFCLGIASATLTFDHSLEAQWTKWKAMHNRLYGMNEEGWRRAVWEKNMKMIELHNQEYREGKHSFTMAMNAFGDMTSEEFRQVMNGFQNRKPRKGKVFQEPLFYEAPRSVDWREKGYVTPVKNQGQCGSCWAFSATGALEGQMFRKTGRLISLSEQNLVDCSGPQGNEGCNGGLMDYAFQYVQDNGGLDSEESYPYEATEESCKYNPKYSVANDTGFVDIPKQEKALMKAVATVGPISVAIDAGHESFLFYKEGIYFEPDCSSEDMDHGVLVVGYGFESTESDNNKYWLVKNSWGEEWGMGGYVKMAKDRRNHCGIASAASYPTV
Of the large screens only hits and unclear results are named; the others gave an inactive call (follow-up assays come after a bar, where shown).

CCOC(=O)c1c(C)n(C)c2ccc(OC(=O)c3ccc(N4C(=O)CCC4=O)cc3)cc12	PfM18AAP inh-1 57 | PfM18AAP inh-2 inactive | CTSL1 counter inactive
O=C(CSc1ccccn1)N1CCN(c2ccc(Cl)cc2)CC1	PfM18AAP inh-1 33 | PfM18AAP inh-2 inactive | CTSL1 counter inactive
C/C(=N/Nc1nc(-c2ccccc2)cc(-c2ccc(F)cc2)n1)c1cccc(N)c1	PfM18AAP inh-1 36 | PfM18AAP inh-2 inactive | CTSL1 counter inactive
CCC[C@H]1[C@H](N)CC[C@@]23CCCN2C(=O)CCC[C@@H]13	none (no result: PfM18AAP inh-1, PfG6PD inh)
CCOC(=O)[C@@]12CCCC=C1N(CCc1ccc(Cl)cc1)C(=O)[C@H]2CC(=O)N1CCN(C(=O)c2ccco2)CC1	none (no result: PfM18AAP inh-1, PfG6PD inh)
CC(C(=O)NC1C(=O)N2C(C(=O)O)=C(CSc3nnnn3C)CSC12)n1cc(Br)cn1 (stereo not drawn)	none
NNc1nnc2c3cc(F)ccc3n(CCc3ccccc3)c2n1	PfM18AAP inh-1 44 | PfM18AAP inh-2 inactive | CTSL1 counter inactive
O=C(c1ccc(SCc2ccco2)c([N+](=O)[O-])c1)N1CCOCC1	PfM18AAP inh-1 34 | PfM18AAP inh-2 inactive | CTSL1 counter inactive
S=c1[nH]nc(-c2ccccc2)n1/N=C/c1cccs1	none (no result: PRMT1 inh, MBD2 DNA inh, UHRF1 binding)
Cc1ccc(Cl)cc1NC(=O)Nn1cnnc1	PfM18AAP inh-1 76 | PfM18AAP inh-2 61 | CTSL1 counter inactive
O=c1[nH]c2cc3c(cc2cc1CN(CCN1CCOCC1)C(=S)NCC1CCCO1)OCO3 (stereo not drawn)	PfM18AAP inh-1 41 | PfM18AAP inh-2 inactive | CTSL1 counter inactive
CN1C2=N[C@H](c3ccccc3Br)CC(=O)N2/C(=C\c2ccccc2)[C@@H]1c1ccccc1	none (no result: PfM18AAP inh-1, PfG6PD inh)
O=S1(=O)c2ccc(Br)cc2OC[C@H](Cc2ccccc2)N1Cc1cn(CCC2OCCO2)nn1	none (no result: PfM18AAP inh-1, PfG6PD inh)
CC1CN(S(=O)(=O)c2ccc(F)cc2)C(C)N1C(=O)N1CCOCC1 (stereo not drawn)	none
CCn1c(/C=N/n2cnnc2)nc2ccccc21	PfM18AAP inh-1 48 | PfM18AAP inh-2 inactive | CTSL1 counter inactive
Oc1ccccc1N1CCN(c2ncccn2)CC1	PfM18AAP inh-1 42 | PfM18AAP inh-2 inactive | CTSL1 counter inactive
CC(=O)Nc1ccc(NC(=O)CC2Nc3cccc4cccc(c34)NC2=O)cc1 (stereo not drawn)	PfM18AAP inh-1 33 | PfM18AAP inh-2 inactive | CTSL1 counter inactive
C(=C\c1ccccc1)/CSc1nnc(Cc2cccs2)n1-c1ccccc1	none (no result: PfM18AAP inh-1, PfG6PD inh)
COc1cc(/C=C2\NC(=S)N(C)C2=O)ccc1O	PfM18AAP inh-1 36 | PfM18AAP inh-2 inactive | CTSL1 counter inactive
CC(=O)c1c(O)cc(C)n(Nc2nc(C)cc(C)n2)c1=O	PfM18AAP inh-1 34 | PfM18AAP inh-2 inactive | CTSL1 counter inactive
CC(=O)c1c(O)cc(C)n(-c2ccc(F)cc2)c1=O	none
CCOC(=O)CC[C@@]1(C(=O)OCC)C[C@@H](CC(=O)NCCCOC)C(=O)N2CCCC=C21	none (no result: PfM18AAP inh-1, PfG6PD inh)
O=C(Nn1cnnc1)c1cc(-c2cccc(Br)c2)nc2ccccc12	PfM18AAP inh-1 61 | PfM18AAP inh-2 57 | CTSL1 counter inactive
Oc1ccc(/C=N/n2cnn(Cc3ccccc3Cl)c2=S)c(O)c1	PfM18AAP inh-1 39 | PfM18AAP inh-2 inactive | CTSL1 counter inactive
CN(C)c1ccc(C(=O)NNC(=O)Nc2ccccc2)cc1	PfM18AAP inh-1 55 | PfM18AAP inh-2 31 | CTSL1 counter inactive
COc1ccccc1C(=O)CSc1n[nH]c(N)n1	none
Cc1c(NC(=S)N/N=C/c2ccc(O)cc2)c(=O)n(-c2ccccc2)n1C	PfM18AAP inh-1 35 | PfM18AAP inh-2 inactive | CTSL1 counter inactive
CCCC1CCC2(CC1)CCC2OC(=S)NCc1cccc(OC)c1 (stereo not drawn)	none (no result: PfM18AAP inh-1, PfG6PD inh)
COc1ccccc1NC(=O)NNC(=O)c1ccc2ccccc2c1	none
Cc1ccc(C2C(C#N)=C(N)SC(N)=C2C#N)c(C)c1	none (no result: PRMT1 inh, MBD2 DNA inh, UHRF1 binding)
COc1ccc(Cl)cc1NC(=O)Nn1cnnc1	PfM18AAP inh-1 81 | PfM18AAP inh-2 74 | CTSL1 counter inactive
Cc1ccccc1NC(=O)NNC(=O)c1ccc2ccccc2c1O	PfM18AAP inh-1 34 | PfM18AAP inh-2 inactive | CTSL1 counter inactive
O=C(NCC1CCCO1)c1ccccc1 (stereo not drawn)	none
CCN1CCN(C(CNS(=O)(=O)c2ccc(OC)c(C)c2)c2cccnc2)CC1 (stereo not drawn)	none
C(=N\Nc1nc2ccccc2[nH]1)/c1ccc2ncccc2c1	none
O=[N+]([O-])c1cc2c(cc1/C=N\NS(=O)(=O)c1ccccc1)OCO2	PfM18AAP inh-1 48 | PfM18AAP inh-2 inactive | CTSL1 counter inactive
S=c1nc(C2CCCCC2)n(-c2ccccc2)[nH]1	PfM18AAP inh-1 35 | PfM18AAP inh-2 inactive | CTSL1 counter inactive
CC/C(Cc1ccccc1)=N\NC(=O)c1cc([N+](=O)[O-])cc([N+](=O)[O-])c1	PfM18AAP inh-1 41 | PfM18AAP inh-2 inactive | CTSL1 counter inactive
CCOC(=O)N1CCN(C(=O)C[C@H]2C[C@@]3(C(=O)OC)C(=C[C@H](C(C)C)O[C@@H]3C3CC3)N(Cc3ccco3)C2=O)CC1	none (no result: PfM18AAP inh-1, PfG6PD inh)
COc1ccc(O)c(C(=O)c2cnn(C(=O)c3cccc(N(C)C)c3)c2)c1	none (no result: PfM18AAP inh-1)
COC(=O)C1=C(C)N(Cc2ccccc2)C(=S)NC1c1ccc(Cl)cc1 (stereo not drawn)	none (no result: PfM18AAP inh-1, PfG6PD inh)
Cc1nnc(SCC(=O)Nc2ccccc2)[nH]c1=O	none
O=C(N/N=C/c1ccc(O)c(O)c1)c1cccc(S(=O)(=O)N2CCCCC2)c1	PfM18AAP inh-1 56 | PfM18AAP inh-2 51 | CTSL1 counter inactive
CCCC1CCC2(CC1)CCC2OC(=S)Nc1ccc(N(C)C)cc1 (stereo not drawn)	none (no result: PfM18AAP inh-1, PfG6PD inh)
O=C(Cc1cnn(-c2ccccc2)c1)c1ccc(O)c(O)c1O	PRMT1 inh 39, PfM18AAP inh-1 38 | PfM18AAP inh-2 inactive | CTSL1 counter inactive
O=c1cc(CN2CCN(c3ccccc3O)CC2)nc2sccn12	PfM18AAP inh-1 35 | PfM18AAP inh-2 inactive | CTSL1 counter inactive
CN(C)c1cccc(C(=O)n2cc(C(=O)c3cc(F)ccc3O)cn2)c1	PfM18AAP inh-1 53 | PfM18AAP inh-2 inactive | CTSL1 counter inactive
O=C(N[C@H](Cc1ccccc1)C(=O)NCCN1CCOCC1)[C@H]1O[C@@H](n2ccc(=O)[nH]c2=O)[C@H](O)[C@@H]1O	none (no result: PfM18AAP inh-1, PfG6PD inh)
Oc1cccc(NC(=S)Nc2ccccc2)c1	none | PfM18AAP inh-2 inactive | CTSL1 counter inactive
Cc1ccc2c(c1)N(C(=O)CCC(=O)NCc1ccccn1)CC(C)O2 (stereo not drawn)	none
COc1ccc(C(=O)Nn2c(CC(C)C)nc3cc(Cl)ccc3c2=O)c(OC)c1	none
CN(C)c1ccc(NC(N)=S)cc1	PfM18AAP inh-1 49 | PfM18AAP inh-2 inactive | CTSL1 counter inactive
COC(=O)c1cccc(NC(=O)c2ccc[n+]([O-])c2)c1	none
O=C(Nc1cccc(C(F)(F)F)c1)c1ccc2nc(-c3ccco3)c(-c3ccco3)nc2c1	none
COc1ccc(C(=O)C2(C(=O)NC3CCCC3)CC(c3ccccc3C(F)(F)F)=NO2)cc1 (stereo not drawn)	none (no result: PfM18AAP inh-1, PfG6PD inh)
COc1ccc(NC(=O)CNc2ccccc2N2CCCC2=O)cc1S(=O)(=O)N1CCOCC1	none (no result: PfM18AAP inh-1)
